18 compounds from the supplement of paper PMC13380429 can be followed below.

The experiment has as its system Vero E6 infected with SARS-CoV-2. The experiment in a line: inhibition of SARS-CoV-2 cytopathic effect; higher = more antiviral protection, active = above 15. Particulars: 48 h. A general note: Cytopathic effects are the visible damage that an infection or toxin causes in cultured cells.

Consider `COC(=O)C1=C(C)NC(C)=C(C(=O)OCCN2CCN(C(c3ccccc3)c3ccccc3)CC2)C1c1cccc([N+](=O)[O-])c1` (stereo not given) [manidipine], for which the “inhibition of SARS-CoV-2 cytopathic effect” value (shortened to “inhibition”) reads like this: (1 nM) 1.55% (inactive); (8.33 nM) 1.19% (inactive); (100 nM) -0.02% (inactive); (833.33 nM) 1.16% (inactive); (10000 nM) -7.15% (inactive).

In the case of `O=[N+]([O-])c1cc([N+](=O)[O-])c(/C=C/c2ccc(Cl)c(Cl)c2)cc1/C=C/c1ccc(Cl)c(Cl)c1`, the “inhibition” value was 2% (inactive) (1 nM); 1.02% (inactive) (8.33 nM); -3.12% (inactive) (100 nM); -5.26% (inactive) (833.33 nM); -2.22% (inactive) (10000 nM).

As for `CCCSc1nc(N[C@@H]2C[C@H]2c2ccc(F)c(F)c2)c2nnn([C@@H]3C[C@H](OCCO)[C@@H](O)[C@H]3O)c2n1` [ticagrelor], the “inhibition” value (1 nM) is -0.64% (inactive); the “inhibition” value (8.33 nM) is 1.24% (inactive); the “inhibition” value (100 nM) is -0.46% (inactive); the “inhibition” value (833.33 nM) is 0.82% (inactive); the “inhibition” value (10000 nM) was 1.32% (inactive).

With `Cc1cc(/C=C/C#N)cc(C)c1Nc1ccnc(Nc2ccc(C#N)cc2)n1` [rilpivirine], the “inhibition” value was 0.35% (inactive) (1 nM); -3.25% (inactive) (8.33 nM); -2.82% (inactive) (100 nM); -1.06% (inactive) (833.33 nM); -6.76% (inactive) (10000 nM).

Consider `CCCn1c(=O)c2nc(C34CC5CC(CC3C5)C4)[nH]c2n(CCC)c1=O`, for which the “inhibition” value was 1.22% (inactive) (1 nM); -0.55% (inactive) (8.33 nM); 2.44% (inactive) (100 nM); 2.31% (inactive) (833.33 nM); 1.25% (inactive) (10000 nM).

In the case of `COc1ccc(Oc2c(Cl)cnn(C3c4ccccc4-c4ccccc43)c2=O)cc1`, the “inhibition” value (1 nM) is -3.45% (inactive); the “inhibition” value (8.33 nM) was -3.66% (inactive); the “inhibition” value (100 nM) is 0.55% (inactive); the “inhibition” value (833.33 nM) was -0.63% (inactive); the “inhibition” value (10000 nM) is -0.88% (inactive).

In the case of `c1ccc(CCNc2nc(-c3ccccc3)cs2)cc1` [fanetizole], the “inhibition” value is -2.03% (inactive) (1 nM); 1.7% (inactive) (8.33 nM); -2.73% (inactive) (100 nM); -0.64% (inactive) (833.33 nM); 1.58% (inactive) (10000 nM).

Turning to `Cc1c(N2C(=O)[C@@H]3[C@H](O)CCN3C2=O)ccc(C#N)c1Cl`, the “inhibition” value (1 nM) is 2.38% (inactive); the “inhibition” value (8.33 nM) was 3.57% (inactive); the “inhibition” value (100 nM) is 0.87% (inactive); the “inhibition” value (833.33 nM) was 2.02% (inactive); the “inhibition” value (10000 nM) is 1.06% (inactive).

As for `CC(C)n1c(/C=C/[C@@H](O)C[C@@H](O)CC(=O)O)c(-c2ccc(F)cc2)c2ccccc21` [fluvastatin], the “inhibition” value was -0.24% (inactive) (1 nM); -1.21% (inactive) (8.33 nM); 1.75% (inactive) (100 nM); -1.33% (inactive) (833.33 nM); 2.61% (inactive) (10000 nM).

With `Cc1cc(OCCN2CCOCC2)nn1-c1ccc2ccccc2c1`, the “inhibition” value was -2.51% (inactive) (1 nM); -1.6% (inactive) (8.33 nM); -2.06% (inactive) (100 nM); 0.03% (inactive) (833.33 nM); 1.91% (inactive) (10000 nM).

On to `COCCNC(=O)Cn1cnc([N+](=O)[O-])n1` [sanazole], for which the “inhibition” value reads like this: (1 nM) -0.19% (inactive); (8.33 nM) 0.45% (inactive); (100 nM) -0.68% (inactive); (833.33 nM) -0.43% (inactive); (10000 nM) -3% (inactive).

As for `CCCn1c(=O)c2[nH]c(C3CCCC3)nc2n(CCC)c1=O`, the “inhibition” value is 2.33% (inactive) (1 nM); 2.47% (inactive) (8.33 nM); 1.58% (inactive) (100 nM); -1.44% (inactive) (833.33 nM); 1.86% (inactive) (10000 nM).

Consider `CC1(C)O[C@@H]2C[C@H]3[C@@H]4CCC5=CC(=O)C=C[C@]5(C)[C@@]4(F)[C@@H](O)C[C@]3(C)[C@]2(C(=O)CO)O1`, for which the “inhibition” value runs as follows: (1 nM) 0.1% (inactive); (8.33 nM) -0.04% (inactive); (100 nM) 1.38% (inactive); (833.33 nM) 1.4% (inactive); (10000 nM) -0.1% (inactive).

For `CC(C)(C)Cn1c(N)nc2ccc(-c3[nH]c(C(C)(C)C)nc3-c3ccc(F)cc3)nc21`, the “inhibition” value is 2.2% (inactive) (1 nM); -0.57% (inactive) (8.33 nM); -1.43% (inactive) (100 nM); 11.8% (inactive) (833.33 nM); 55.2% (active) (10000 nM).

Consider `Cc1cc(Cl)ccc1OCCCC(=O)NO` [droxinostat], for which the “inhibition” value (1 nM) is 4.45% (inactive); the “inhibition” value (8.33 nM) was 1.04% (inactive); the “inhibition” value (100 nM) is 1.23% (inactive); the “inhibition” value (833.33 nM) is 1.7% (inactive); the “inhibition” value (10000 nM) is -3.27% (inactive).

In the case of `Cc1ccc(C(=O)C(C)CN2CCCCC2)cc1` (stereo not given) [tolperisone], the “inhibition” value was -0.13% (inactive) (1 nM); -1.26% (inactive) (8.33 nM); -0.59% (inactive) (100 nM); -1.06% (inactive) (833.33 nM); 0.32% (inactive) (10000 nM).

`CCCCCCCCc1ccc(-c2ccc(C(=O)O)cc2)cc1`: the “inhibition” value is, setting by setting: (1 nM) -0.05% (inactive); (8.33 nM) 1.54% (inactive); (100 nM) 1.52% (inactive); (833.33 nM) 3.77% (inactive); (10000 nM) 1.83% (inactive).

Take `Cc1cc(C)nc(SCC(=O)Nc2ncc(Cc3cccc4ccccc34)s2)n1`: the “inhibition” value (1 nM) was 0.9% (inactive); the “inhibition” value (8.33 nM) was -1.68% (inactive); the “inhibition” value (100 nM) is 1.78% (inactive); the “inhibition” value (833.33 nM) was 0.63% (inactive); the “inhibition” value (10000 nM) was 2.48% (inactive).
